TDP1 cell noCPT: qHTS for Inhibitors of human tyrosyl-DNA phosphodiesterase 1 (TDP1): qHTS in cells in absence of CPT; AID 686978, 2013; DT40 Tdp1-/- hTDP1 cells, no CPT, ATP luminescence, 48 h; 420,000 tested, 15% active; Potency, µM (highest dose often 46.2 µM), inactives show at the top dose activity change, negative = growth inhibition, hits mostly inhibitors; further: potency means the concentration at half of the fitted maximal effect; nearly all actives have a fitted effect of over 55% in size
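Compound effects on proliferation are scored in DT40 Tdp1-/-;hTDP1 cells in the absence of CPT. ATP levels (CellTiter-Glo luminescence) are recorded after a ≥48 hr, 37 °C incubation.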
HT1080 IDH1KD tx: qHTS for induction of synthetic lethality in tumor cells producing 2HG: qHTS for the HT-1080-IDH1KD cell line; 360,000 tested, 2% active; HT-1080 IDH1 knockdown viability, ATP luminescence, 48 h; Potency, µM (series often up to 46.1 µM), inactives show at the top dose activity, negative = toxicity, most hits filed as cytotoxic;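 further: potency means the concentration at half of the fitted maximal effect; 0% = DMSO wells and -100% = cell-free medium wells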
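CellTiter-Glo luminescence after 48 h compound exposure at 37 degrees C of IDH1-knockdown HT-1080 cells in 5% FBS RPMI. %Activity scaled between DMSO wells and cell-free media wells, with curves fitted and assigned curve classes.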
IL1B secr inh: qHTS for Inhibitors of Inflammasome Signaling: IL-1-beta AlphaLISA Primary Screen; 360,000 tested, 4.7% active; activity change, % at 57.5 µM; THP-1 LPS/ATP IL-1B secretion, AlphaLISA, 16 h; hits give low values; in the data active means activity change below about -50%; inconclusive means mostly about -30% to -49%
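Secreted IL-1B measured by AlphaLISA bead assay after 16 h compound exposure of THP-1 cells; compounds (final up to 57.5 uM) added 1 h before LPS (250 ng/mL) and ATP (1.25 mM) stimulation; lower signal means less secretion.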
HT1080-NT tox: qHTS for induction of synthetic lethality in tumor cells producing 2HG: qHTS for the HT-1080-NT fibrosarcoma cell line | HT-1080-NT fibrosarcoma viability, CellTiter-Glo ATP luminescence, 48 h | Potency, µM (series often up to 46.1 µM), without a hit: at the highest dose activity, negative = less viability, most hits filed as cytotoxic | 360,000 tested, 1.6% active;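 further: NT is the 2HG producing partner of a matched IDH1 knockdown line; potency means the concentration at half of the fitted maximal effect; 0% = DMSO-treated cells and -100% = media-only wells without cells; nearly all actives have a fitted effect of over 55% in size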
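Compounds were tested in concentration-response format on HT-1080-NT cells for 48 hours at 37 degrees C. Cell viability came from CellTiter-Glo luminescence; curves were classified by r2, response magnitude and activity.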
ELG1 repair inh: qHTS screen for small molecules that inhibit ELG1-dependent DNA repair in human embryonic kidney (HEK293T) cells expressing luciferase-tagged ELG1. HEK293T ELG1-luciferase reporter, luminescence, 16 h; DNA damage induced by 5-fluorouridine. Potency, µM (series often up to 46.1 µM), without a hit: top-dose activity change, negative = inhibition, most hits filed as inhibitors. 330,000 tested, 2.3% active. AID 504467, 2011; further: potency means the concentration at half of the fitted maximal effect; nearly all actives have a fitted effect of over 55% in size
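In this reporter screen, reduction of luminescence relative to DMSO vehicle indicated activity. Compounds and 5-fluorouridine were added together to 2,000 cells per well, incubated for 16 hr at 37 °C, then developed with ONE-Glo.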
DT40 TDP1 CPT: qHTS for Inhibitors of human tyrosyl-DNA phosphodiesterase 1 (TDP1): qHTS in cells in presence of CPT; chicken DT40 Tdp1-/-;hTDP1 cells + 20 nM CPT, ATP luminescence, 48 h; Potency, µM (top dose mostly 46.2 µM), for inactives: at the top dose activity change, negative = growth inhibition, actives largely listed as inhibitors; 420,000 tested, 12% active; AID 686979, 2013; further: potency means the concentration at half of the fitted maximal effect; nearly all actives have a fitted effect of over 55% in size
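Chicken DT40 Tdp1-/- cells stably complemented with human TDP1 were seeded at 400 cells/well in medium containing 20 nM camptothecin, exposed to pin-transferred compounds, and grown at 37 °C for at least 48 hr. Viability was read as ATP luminescence.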
* = called active by the depositor; ? = inconclusive; nt = no result given. Compounds with a hit are over-represented: about 19% of the library has one in this group of screens. Unless noted, the call rests on the fitted dose curve; in most records, active means well fitted curve in the direction sought with a large enough effect; inconclusive means small, poorly fitted or top-dose-only effect, or another doubt; inactive means no such curve, though single readings can be large; an effect the other way counts as inactive or inconclusive. Unless noted, on the % scale 0 is the no-effect control and ±100 the full control effect.

SMILES	TDP1 cell noCPT	HT1080 IDH1KD tx	IL1B secr inh	HT1080-NT tox	ELG1 repair inh	DT40 TDP1 CPT
Nc1ncc(S(=O)(=O)c2ccc([N+](=O)[O-])cc2)s1	?	-17.1%	19.8	-25.3%	nt	?
COc1ccc(CCNC(=O)C2CCCN(Cc3nc(-c4ccccc4C)oc3C)C2)cc1OC (stereo unspecified)	23.1µM*	-13.6%	-4.4	-5.3%	?	23.1µM*
Nc1nn(-c2ccccc2)nc1C(=O)OCc1ccc(Cl)cc1	1.0%	nt	nt	nt	nt	-0.2%
COc1ccc(NC(=O)C(c2ccncc2)n2c(=O)c(-c3ccco3)nc3ccccc32)cc1 (stereo unspecified)	23.1µM*	?	-23.4	-25.2%	nt	?
C[C@@H]1CCCCO[C@@H](CN(C)Cc2ccc(Cl)c(Cl)c2)[C@@H](C)CN([C@H](C)CO)C(=O)c2cc(NC(=O)CCC(F)(F)F)ccc2O1	10.3µM*	?	-5.2	?	nt	8.2µM*
Cc1ncc(C[n+]2csc(CCOC(=O)C34CC5CC(CC(C5)C3)C4)c2C)c(N)n1	?	9.7%	-1.4	-15.5%	6.8%	?
Cc1ccc(C)c(NC(=S)NCCc2ccc(F)cc2)c1	?	-0.5%	-66.8*	-2.2%	0.5%	?
O=C(Nc1nnc(CSCc2ccc(F)cc2)s1)c1ccc([N+](=O)[O-])cc1	-18.9%	2.0%	19.6	0.0%	-4.1%	5.0%
CCCCc1nc2ccccc2c(=O)n1NC(=O)c1c(O)c2ccccc2n(C)c1=O	3.66µM*	-6.6%	-10.1	-0.4%	1.0%	4.11µM*
Cc1ccc(S(=O)(=O)N2CCc3ccccc3C2CN2C(=O)c3ccccc3C2=O)cc1 (stereo unspecified)	11.2µM*	-2.4%	-0.4	-10.0%	-14.7%	22.4µM*
O=Cc1c(Cl)nc2ccccn2c1=O	16.4µM*	?	-99.1*	?	16.3%	18.4µM*
COc1cccc(CNC(=O)CCC2CCCN(C(=O)c3ccc(OC)c(F)c3)C2)c1 (stereo unspecified)	-17.8%	-0.1%	40.4	1.6%	-5.9%	-6.2%
COc1ccc(-n2ncc3c(SCC(=O)OC(C)C)ncnc32)cc1	?	3.1%	-19.7	-3.3%	nt	-8.7%
COc1ccccc1-c1nnc(-c2ccc(C)cc2)o1	?	-2.0%	nt	1.2%	nt	-10.5%
O=C(NCCN1CCOCC1)c1ccc(/C=C2\Sc3ccccc3N(Cc3ccccc3F)C2=O)cc1	?	-28.8%	-5.1	-11.0%	20.6µM*	?
O=C(N/N=C\c1ccc(O)c([N+](=O)[O-])c1)C1COc2ccccc2O1 (stereo unspecified)	-3.4%	-1.3%	18.2	-0.8%	-8.9%	6.1%
O=C(NCc1cnn(-c2ccccc2)c1)C1CCC(=O)N(C2CC2)C1 (stereo unspecified)	2.0%	-1.0%	74.2	10.1%	8.5%	4.3%
Cc1cccn2c(=O)c3cc(C(=O)NCCCOC(C)C)sc3nc12	20.6µM*	-1.4%	-12.7	10.6%	-0.5%	?
COc1ccc(-c2nc(CC(=O)O)cs2)cc1	-24.5%	?	0.0	26.1%	7.7%	2.2%
